Structures are written as SMILES. Inconclusive results are not listed. A call without a number means that no potency is given here. Calls of active or inactive are those of the source. Calls come from the whole dose curve; as a rule, active = well fitted curve in the direction sought with a large enough effect; inconclusive = small, poorly fitted or top-dose-only effect, or another doubt; inactive = no such curve, though single readings can be large; an effect the other way counts as inactive or inconclusive.
Potency is the fitted concentration of half-maximal effect.

The nature of the first assay: A2780 Cisplatin Sensitive Ovarian Cancer Cell Toxicity qHTS against the NCATS CANVASS Library (AID 1347353). Note: nearly all actives have a fitted effect of over 60% in size. The settings on record: A2780 ovarian cancer viability, ATPLite luminescence, 72 h; series mostly up to 46.1 µM. In a few lines: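 Cisplatin-sensitive A2780 ovarian cells (750/well) received compound in 11 concentrations, and were incubated 72 h at 37 °C. ATP content was measured by ATPLite luminescence; bortezomib served as control.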
With `CC1=CC2CC[C@@H]3[C@@H](C)C[C@H](C)[C@@H](C1)N23` (stereo not given in full), the Potency entry is “inactive”.
Regarding `CC=C1CN(C=O)[C@H]2C[C@@H]1[C@@H](C(=O)OC)[C@@]13CCOC21Nc1ccccc13` (stereo not given in full), the Potency entry was “inactive”.
Turning to `CCN1C[C@]2(C)CC[C@@H](O)[C@]34C1[C@H](C[C@H]23)C12CCC(CC14)[C@](O)(CO)[C@H]2O` (stereo not given in full), the Potency result was “inactive”.
Turning to `CO[C@@H](/C=C/CC/C=C/C(=O)O)[C@@H](O)[C@H](C)[C@@H](O)/C(C)=C/[C@H](C)C(=O)CCCC1CC(=O)NC(=O)C1`, the Potency entry was “inactive”.
In the case of `CCCC[C@@H]1CC[C@H]2CCCC(CCC)N12` (stereo not given in full), the Potency entry was “inactive”.
Same read-out and setting: the entry for `C[C@]12CC(O)C3[C@@H](CCC4C[C@@H](O)CC[C@@]43CO)[C@@]1(O)CCC2C1=CC(=O)OC1` (stereo not given in full) is “inactive”; for `CO[C@@H](/C=C/CC/C=C/C(=O)O)[C@@H](O)[C@H](C)/C=C(\C)[C@@H](O)[C@H](C)C(=O)CCCC1CC(=O)NC(=O)C1` it is “inactive”.
For the compound `O=C(c1ccccc1O)c1[nH]c(Cl)c(Cl)c1-n1c(C(=O)c2ccccc2O)cc(Cl)c1Cl`, the Potency is 3.72 µM (active).
In the case of `CC[C@@H]1CN2CC[C@@]3(O)C(=Nc4cccc(OC)c43)[C@@H]2C[C@@H]1/C(=C\OC)C(=O)OC`, the Potency entry was “inactive”.
As to `c1ccc2c3c([nH]c2c1)CNCC3`, the Potency entry was “inactive”.
For `CNCCc1ccccc1`, the Potency result is “inactive”.
With `CCCCC[C@@H]1OC(=O)[C@@H](C)N(C)C(=O)[C@H](CCCCC)OC(=O)C(C)N(C)C(=O)[C@H](CCCCC)OC(=O)[C@@H](C)N(C)C(=O)[C@H](CCCCC)OC(=O)C(C)N(C)C1=O` (stereo not given in full), the Potency is 7.43 µM (active).
Still for that read-out and setting: the entry for `CO[C@H](c1ccccc1)[C@H]1NC(=O)C(C)NC(=O)C(C[C@@H](C)CO)N(C)C(=O)[C@@H](C(O)c2cn(C(C)(C)C3CO3)c3ccccc23)NC(=O)C(C(C)C=C(C)C)NC(=O)C(CC(C)C)N(C)C(=O)C(C(C)C)NC1=O` (stereo not given in full) is “inactive”; for `CCC(=O)CCCCC[C@@H]1NC(=O)[C@H]2CCCCN2C(=O)[C@H]([C@@H](C)CC)NC(=O)[C@H](Cc2cn(OC)c3ccccc23)NC1=O` it is 1.05 µM (active).

The next assay is described as follows: UWB1.289-WTBRCA1 Cancer Cell Toxicity qHTS against the NCATS CANVASS Library (AID 1347354). The settings on record: UWB1.289-WTBRCA1 viability, CellTiter-Glo luminescence, 72 h; series mostly up to 38.3 µM. In a few lines: (§1)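 Toxicity was measured as CellTiter-Glo luminescence after 72 h exposure to an 11-point compound series. Compound was added to 1000 cells/well 4 h after seeding.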
(In general: Quantitative high-throughput screening tests each substance at several concentrations.)
For `CC1=CC2CC[C@@H]3[C@@H](C)C[C@H](C)[C@@H](C1)N23` (stereo not given in full), the Potency result was “inactive”.
In the case of `CC=C1CN(C=O)[C@H]2C[C@@H]1[C@@H](C(=O)OC)[C@@]13CCOC21Nc1ccccc13` (stereo not given in full), the Potency entry is “inactive”.
Turning to `C[C@@H]1CC[C@@H](c2ccoc2)N2C[C@@]3(CC[C@@H]12)CS[C@@]1(CC[C@H]2[C@H](C)CC[C@@H](c4ccoc4)N2[C@@H]1O)C3`, the Potency was 8.38 µM (active).
With `CCN1C[C@]2(C)CC[C@@H](O)[C@]34C1[C@H](C[C@H]23)C12CCC(CC14)[C@](O)(CO)[C@H]2O` (stereo not given in full), the Potency result is “inactive”.
With `CO[C@@H](/C=C/CC/C=C/C(=O)O)[C@@H](O)[C@H](C)[C@@H](O)/C(C)=C/[C@H](C)C(=O)CCCC1CC(=O)NC(=O)C1`, the Potency entry was “inactive”.
Same read-out and setting: the entry for `CCCC[C@@H]1CC[C@H]2CCCC(CCC)N12` (stereo not given in full) is “inactive”.
The same measure, in the same setting: the entry for `C[C@]12CC(O)C3[C@@H](CCC4C[C@@H](O)CC[C@@]43CO)[C@@]1(O)CCC2C1=CC(=O)OC1` (stereo not given in full) is “inactive”; for `CO[C@@H](/C=C/CC/C=C/C(=O)O)[C@@H](O)[C@H](C)/C=C(\C)[C@@H](O)[C@H](C)C(=O)CCCC1CC(=O)NC(=O)C1` it is “inactive”.
Still for that read-out and setting: in the case of `O=C(c1ccccc1O)c1[nH]c(Cl)c(Cl)c1-n1c(C(=O)c2ccccc2O)cc(Cl)c1Cl` it was 13.3 µM (active); in that of `CC[C@@H]1CN2CC[C@@]3(O)C(=Nc4cccc(OC)c43)[C@@H]2C[C@@H]1/C(=C\OC)C(=O)OC`, “inactive”; in that of `c1ccc2c3c([nH]c2c1)CNCC3`, “inactive”.
`CNCCc1ccccc1`: the Potency entry is “inactive”.
In the case of `CCCCC[C@@H]1OC(=O)[C@@H](C)N(C)C(=O)[C@H](CCCCC)OC(=O)C(C)N(C)C(=O)[C@H](CCCCC)OC(=O)[C@@H](C)N(C)C(=O)[C@H](CCCCC)OC(=O)C(C)N(C)C1=O` (stereo not given in full), the Potency was 16.7 µM (active).
On the same count and under the same terms, the entry for `CO[C@H](c1ccccc1)[C@H]1NC(=O)C(C)NC(=O)C(C[C@@H](C)CO)N(C)C(=O)[C@@H](C(O)c2cn(C(C)(C)C3CO3)c3ccccc23)NC(=O)C(C(C)C=C(C)C)NC(=O)C(CC(C)C)N(C)C(=O)C(C(C)C)NC1=O` (stereo not given in full) is “inactive”.
On the same count and under the same terms, in the case of `CC1=CC(=O)C2=C(C)C[C@H](O)[C@@H]3[C@H](OC(=O)[C@@H]3C)[C@@H]12` it was “inactive”; in that of `CCN1C[C@]2(C)CC[C@H](O)[C@]34C1C(C[C@H]23)[C@@]12CC[C@H](CC14)[C@](O)(COC(=O)c1ccc(OC)c(OC)c1)[C@H]2O` (stereo not given in full), “inactive”; in that of `CCC(=O)CCCCC[C@@H]1NC(=O)[C@H]2CCCCN2C(=O)[C@H]([C@@H](C)CC)NC(=O)[C@H](Cc2cn(OC)c3ccccc23)NC1=O`, 6.66 µM (active).

Another assay can be described thus: HEK-293 Cancer Cell Toxicity qHTS against the NCATS CANVASS Library (AID 1347355). Note: nearly all actives have a fitted effect of over 65% in size. The settings on record: HEK-293 viability, CellTiter-Glo luminescence, 72 h; series mostly up to 46.1 µM. In a few lines: as §1
As to `CC1=CC2CC[C@@H]3[C@@H](C)C[C@H](C)[C@@H](C1)N23` (stereo not given in full), the Potency entry was “inactive”.
For the compound `CC=C1CN(C=O)[C@H]2C[C@@H]1[C@@H](C(=O)OC)[C@@]13CCOC21Nc1ccccc13` (stereo not given in full), the Potency result was “inactive”.
Regarding `C[C@@H]1CC[C@@H](c2ccoc2)N2C[C@@]3(CC[C@@H]12)CS[C@@]1(CC[C@H]2[C@H](C)CC[C@@H](c4ccoc4)N2[C@@H]1O)C3`, the Potency was 7.43 µM (active).
Consider `CCN1C[C@]2(C)CC[C@@H](O)[C@]34C1[C@H](C[C@H]23)C12CCC(CC14)[C@](O)(CO)[C@H]2O` (stereo not given in full), for which the Potency entry was “inactive”.
Regarding `CO[C@@H](/C=C/CC/C=C/C(=O)O)[C@@H](O)[C@H](C)[C@@H](O)/C(C)=C/[C@H](C)C(=O)CCCC1CC(=O)NC(=O)C1`, the Potency result was “inactive”.
For the compound `CCCC[C@@H]1CC[C@H]2CCCC(CCC)N12` (stereo not given in full), the Potency result is “inactive”.
With `C[C@]12CC(O)C3[C@@H](CCC4C[C@@H](O)CC[C@@]43CO)[C@@]1(O)CCC2C1=CC(=O)OC1` (stereo not given in full), the Potency entry was “inactive”.
With `CO[C@@H](/C=C/CC/C=C/C(=O)O)[C@@H](O)[C@H](C)/C=C(\C)[C@@H](O)[C@H](C)C(=O)CCCC1CC(=O)NC(=O)C1`, the Potency result is “inactive”.
Same read-out and setting: in the case of `O=C(c1ccccc1O)c1[nH]c(Cl)c(Cl)c1-n1c(C(=O)c2ccccc2O)cc(Cl)c1Cl` it was 4.18 µM (active); in that of `c1ccc2c3c([nH]c2c1)CNCC3`, “inactive”; in that of `CNCCc1ccccc1`, “inactive”.
Still for that read-out and setting: the figure for `CCCCC[C@@H]1OC(=O)[C@@H](C)N(C)C(=O)[C@H](CCCCC)OC(=O)C(C)N(C)C(=O)[C@H](CCCCC)OC(=O)[C@@H](C)N(C)C(=O)[C@H](CCCCC)OC(=O)C(C)N(C)C1=O` (stereo not given in full) is 4.18 µM (active); for `CC1=CC(=O)C2=C(C)C[C@H](O)[C@@H]3[C@H](OC(=O)[C@@H]3C)[C@@H]12` it is “inactive”.
Still for that read-out and setting: in the case of `CCC(=O)CCCCC[C@@H]1NC(=O)[C@H]2CCCCN2C(=O)[C@H]([C@@H](C)CC)NC(=O)[C@H](Cc2cn(OC)c3ccccc23)NC1=O` it was 0.935 µM (active).
